The record followed here is PubChem BioAssay (NCATS).

Several values for one entry are separate records, joined by “and”; a condition that tells them apart may be missing. Identical values can stand only once. Records with an inconclusive call do not appear. Activity calls are given as the source filed them. Unless noted, the call rests on the fitted dose curve.

For test [1], the target named is Bile acid receptor (Homo sapiens) (UniProt Q96RI1). Nature of the test: qHTS assay for small molecule agonists of farnesoid X receptor signaling (AID 588527).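 Further: 0% = vehicle basal and 100% = reference agonist.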 Conditions: HEK293T FXR-UAS-bla, beta-lactamase ratio, 16 h; stronger effect = higher value. The procedure, abridged:
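Read-out: beta-lactamase reporter fluorescence with CCF4 substrate in GeneBLAzer FXR-UAS-bla HEK293T cells, after 16 h compound exposure at 37 C. Response scaled between DMSO basal (0%) and chenodeoxycholic acid at 100 uM (100%).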
(In qHTS, concentration-response curves come from the screen itself.)

The target of test [2] is Peroxisome proliferator-activated receptor delta (Homo sapiens) (UniProt Q03181). Description: qHTS assay for small molecule agonists of peroxisome proliferator-activated receptor delta signaling (AID 588534).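 Further: 0% = DMSO basal wells and 100% = positive control agonist at 10 µM.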 Conditions: HEK293T PPARdelta-UAS-bla, beta-lactamase ratio, 18 h; series mostly up to 76.7 µM. The procedure, abridged: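 EC50 and efficacy values derive from Hill fits of a concentration series in a beta-lactamase reporter cell assay. Exposure is 18 hrs at 37 C, with CCF4 fluorescence as the readout.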

Test [3] addresses Glucocorticoid receptor (Homo sapiens) (UniProt P04150). Nature of the test: qHTS assay for small molecule agonists of glucocorticoid receptor signaling (AID 588532; active means well fitted curve in the direction sought with a large enough effect in the signal ratio, with a control signal flat; the % refers to the signal ratio;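 further: 100% = dexamethasone at 0.1 µM and 0% = DMSO only wells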). Conditions: HeLa MMTV-bla, beta-lactamase ratio, agonist, 18 h; stronger effect = higher value; percent of dexamethasone control, DMSO zero. Put shortly: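 Quantitative HTS using CellSensor MMTV-bla HeLa cells in charcoal/dextran-treated serum; compounds tested up to 92 uM. After 18 h at 37 C, CCF4 dye reported reporter induction.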

Test [4] shares this target. Nature of the test: qHTS assay for small molecule antagonists of glucocorticoid receptor signaling (AID 588533; active means well fitted inhibition curve with a large enough effect in the signal ratio, with a control signal flat, not every such curve was filed as active; the % refers to the signal ratio;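 further: cells stimulated with 2 nM dexamethasone as agonist; on the % scale 0 is the no-effect control and ±100 the full control effect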). To be noted: HeLa MMTV-bla, GRE beta-lactamase ratio, antagonist mode, 18 h; series mostly up to 76.8 µM. The procedure, abridged: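 Antagonist-mode qHTS: compound titrations added to GRE-bla HeLa cells, then dexamethasone 2 nM final; 18 h, 37 C. CCF4 FRET fluorescence normalized to dexamethasone and DMSO; IC50 from Hill fit.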

Test [5] in a line: qHTS assay for small molecule antagonists of peroxisome proliferator-activated receptor delta signaling (AID 588535; active means well fitted inhibition curve with a large enough effect in the signal ratio, with a control signal flat, not every such curve was filed as active; the % refers to the signal ratio;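 on max response: cells co-treated with a PPAR-delta agonist as stimulator during compound exposure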). To be noted: HEK293T PPARd-UAS-bla, beta-lactamase FRET ratio, 18 h; 460 nm channel. Put shortly: (§1)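 Antagonist-mode qHTS using GeneBLAzer PPAR-delta-UAS-bla HEK293T cells; compound exposure 18 hrs at 37 C over a titration. Ratiometric CCF4 fluorescence at 460/530 nm; concentration-response points fitted to the Hill equation.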

The target of test [6] is Peroxisome proliferator-activated receptor delta (Homo sapiens) (UniProt Q03181). The description is as above. Conditions: HEK293T PPARd-UAS-bla, beta-lactamase FRET ratio, 18 h; series mostly up to 76.7 µM. Put shortly:
as §1

The target in test [7] is Peroxisome proliferator-activated receptor gamma (Homo sapiens) (UniProt P37231). Description: qHTS assay for small molecule antagonists of peroxisome proliferator-activated receptor gamma signaling (AID 588537; active means well fitted inhibition curve with a large enough effect in the signal ratio, with a control signal flat, not every such curve was filed as active; the % refers to the signal ratio;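 further: reporter cells co-stimulated with 50 nM rosiglitazone agonist during compound treatment; % of control where 0% means no effect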). To be noted: HEK293 PPARg-UAS-bla, beta-lactamase ratio, antagonist mode; series mostly up to 76.8 µM. Put shortly:
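Cell-based beta-lactamase assay; GW9662 served as the antagonist control. Stimulation used rosiglitazone, final 50 nM, 16 h, 37 C.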

Test [8] has as its target Vitamin D3 receptor (Homo sapiens) (UniProt P11473). Description: qHTS assay for small molecule antagonists of vitamin D receptor signaling (AID 588541).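 Further: receptor activated by calcitriol during compound treatment; on the % scale 0 is the no-effect control and ±100 the full control effect.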 To be noted: HEK293T VDR-UAS-bla, beta-lactamase ratio, antagonist mode; series mostly up to 76.7 µM. The procedure, abridged:
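Antagonist-mode beta-lactamase reporter assay: HEK293T VDR-UAS-bla cells were exposed to titrated compound alongside 1-alpha,25-dihydroxyvitamin D3 at 3 nM final for 16 h. Values were normalized to the 50 nM agonist control and DMSO basal, with IC50 and efficacy from Hill equation fits.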

For test [9] the target is unchanged. Nature of the test: qHTS assay for small molecule agonists of vitamin D receptor signaling (AID 588543).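 Further: 0% = DMSO basal and 100% = reference agonist control.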 Conditions: HEK293T VDR-UAS-bla, beta-lactamase ratio, 16 h; series mostly up to 76.8 µM. Put shortly:
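VDR-UAS-bla HEK293T cells, 2000/well, 2% charcoal-stripped FBS; compound titration 16 h at 37 C; CCF4 beta-lactamase ratio read. Normalized to 50 nM 1-alpha,25-dihydroxyvitamin D3 (100%) and DMSO; Hill fit gives EC50, efficacy.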

Test [10] in a line: qHTS assay for small molecule antagonists of retinoid X receptor alpha signaling (AID 588546; active means well fitted inhibition curve with a large enough effect in the signal ratio, with a control signal flat, not every such curve was filed as active; the % refers to the signal ratio;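 further: cells stimulated with 9-cis-retinoic acid as agonist; on the % scale 0 is the no-effect control and ±100 the full control effect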). Conditions: HEK293T RXRa-UAS-bla, beta-lactamase ratio, antagonist mode; measured here: W530 green channel, cytotoxicity proxy. Put shortly:
(§2)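 Beta-lactamase reporter inhibition, read as CCF4 fluorescence ratio (ex 405, em 460/530 nm) after 2 h at RT. HEK293T UAS-bla cells, 2500/well, were stimulated with 9-cis-RA at 500 or 100 nM final alongside test compound for 18 h at 37 C.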

In test [11] the target is Retinoic acid receptor RXR-alpha (Homo sapiens) (UniProt P19793). Described as above. Conditions: HEK293T RXRa-UAS-bla, beta-lactamase ratio, antagonist mode. Put shortly: as §2
Test [12] has as its target Voltage-gated inwardly rectifying potassium channel KCNH2 (Homo sapiens) (UniProt Q12809). Nature of the test: qHTS Assay for Small Molecule Inhibitors of the Human hERG Channel Activity (AID 588834; active means well fitted curve in the direction sought with a large enough effect; an effect the other way counts as inactive or inconclusive;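 further: top concentration of the series differs between compounds; on the % scale 0 is the no-effect control and ±100 the full control effect; lower thallium flux fluorescence means stronger hERG block; nearly all actives have a fitted effect of over 50% in size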). Conditions: U2OS BacMam hERG, FluxOR thallium flux fluorescence; series mostly up to 46.1 µM. Put shortly:
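Thallium serves as surrogate for K+ influx through BacMam-delivered hERG in U2OS cells. Compounds are added for about 10 minutes after dye loading; stimulation buffer then starts flux, monitored kinetically on FDSS.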

For test [13], the target named is Thyroid hormone receptor beta (Homo sapiens) (UniProt P10828). Description: qHTS assay for small molecule agonists of thyroid hormone receptor beta signaling (AID 588545). Conditions: TR-UAS-bla GripTite HEK 293, beta-lactamase ratio, agonist mode, 18 h, percent of T3 response, DMSO as zero; series mostly up to 76.7 µM. Put shortly: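 In this cell-based screen, titrated compounds act on HEK 293 cells held in medium with 2% charcoal/dextran FBS, NEAA and pyruvate for 18 hrs at 37 C. Responses are expressed relative to T3 (10 nM) as 100% and basal DMSO as 0%.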

Test [14] in a line: qHTS assay for small molecule agonists of retinoid X receptor alpha signaling (AID 588544).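 On activation: 0% = DMSO basal wells and 100% = reference agonist.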 To be noted: HEK293T RXRa-UAS-bla, beta-lactamase reporter, 18 h; 530 nm emission.
Test [15] concerns the target Retinoic acid receptor RXR-alpha (Homo sapiens) (UniProt P19793). Described as above. Conditions: HEK293T RXRa-UAS-bla, beta-lactamase reporter, 18 h; series mostly up to 76.7 µM.
The target of test [16] is Thyroid hormone receptor beta (Homo sapiens) (UniProt P10828). Description: qHTS assay for small molecule antagonists of thyroid hormone receptor beta signaling (AID 588547; active means well fitted inhibition curve with a large enough effect in the signal ratio, with a control signal flat, not every such curve was filed as active; the % refers to the signal ratio;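 further: cells stimulated with 0.4 nM T3 agonist during compound exposure; on the % scale 0 is the no-effect control and ±100 the full control effect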). Conditions: TR-UAS-bla HEK293, beta-lactamase ratio, antagonist mode, 18 h. The procedure, abridged:
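Inhibition of T3-driven (0.4nM final) beta-lactamase reporter activity was measured over 0.59 nM to 92 uM compound after 18 h at 37 C. The cells were GripTite HEK293 TR-UAS-bla in charcoal/dextran-stripped serum, with CCF4 ratio read-out and IC50 from Hill fits.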

In test [17] the target is Luciferin 4-monooxygenase (Photinus pyralis) (UniProt P08659). Description: Biochemical firefly luciferase enzyme assay for NPC (AID 624030; active means well fitted curve in the direction sought with a large enough effect; an effect the other way counts as inactive or inconclusive;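 further: purified P. pyralis luciferase at 10 nM with luciferin and ATP substrate; 0% = DMSO and -100% = full luciferase inhibition by PTC124 control; nearly all actives have a fitted effect of over 70% in size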). To be noted: purified P. pyralis luciferase, luminescence, 5 min; series mostly up to 58.6 µM. Put shortly: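 Direct inhibition of firefly luciferase enzyme (10 nM final, 50 mM Tris Acetate) assessed by luminescence within 5 minutes. Percent activity scaled between DMSO and PTC124 positive control, with concentration-effect curves classified by fit quality and response.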

For test [18], the target named is Peroxisome proliferator-activated receptor gamma (Homo sapiens) (UniProt P37231). Nature of the test: qHTS assay for small molecule agonists of peroxisome proliferator-activated receptor gamma signaling (AID 588536; active means well fitted curve in the direction sought with a large enough effect in the signal ratio, with a control signal flat, not every such curve was filed as active; the % refers to the signal ratio;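 further: 0% = DMSO basal wells and 100% = rosiglitazone at 2 µM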). To be noted: HEK293 PPARg-UAS-bla, beta-lactamase ratio, 16 h, percent of rosiglitazone response, DMSO as zero; series mostly up to 76.7 µM. Put shortly:
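Beta-lactamase reporter read-out: CCF4 fluorescence (ex 405, em 460/530 nm) after 2 h at RT. HEK293 GeneBLAzer cells were treated for 16 h at 37 C. Hill fits gave EC50 and efficacy versus 2 uM rosiglitazone (100%) and DMSO (0%).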

Test [19] is described as follows: S16 Schwann cell viability assay (CellTiter-Glo assay) (AID 624031; active means well fitted curve in the direction sought with a large enough effect; an effect the other way counts as inactive or inconclusive;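 further: native untransfected S16 rat Schwann cells; cellular ATP luminescence as a viability measure; plate controls were DMSO-treated cells for no effect and cell-free wells for full effect; nearly all actives have a fitted effect of over 70% in size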). To be noted: S16 rat Schwann cells viability, 24 h; series mostly up to 57.5 µM. Put shortly: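 Parental S16 cells, 24 h compound, 37 °C. ATP-luminescence viability; DMSO = 0% activity, empty wells as reference; curves classified by fit quality and efficacy.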
Test [20] can be described thus: S16 Schwann cell PMP22 intronic element firefly luciferase assay (AID 624032; active means well fitted curve in the direction sought with a large enough effect; an effect the other way counts as inactive or inconclusive;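 further: plate controls were DMSO for no effect and PTC124 positive control mean for full effect; nearly all actives have a fitted effect of over 30% in size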). Conditions: S16 rat Schwann cells, PMP22 element FLuc, 24 h; series mostly up to 57.5 µM. The procedure, abridged:
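Luciferase reporter of PMP22 intronic-element expression in stably transfected S16 rat Schwann cells, read by ONE-Glo luminescence after 24 h compound exposure at 37 C. Activity scaled between DMSO (0%) and positive-control PTC124; concentration-effect curves quality-classified.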

Sequence of Peroxisome proliferator-activated receptor gamma (Homo sapiens) (P37231 whole entry, looked up): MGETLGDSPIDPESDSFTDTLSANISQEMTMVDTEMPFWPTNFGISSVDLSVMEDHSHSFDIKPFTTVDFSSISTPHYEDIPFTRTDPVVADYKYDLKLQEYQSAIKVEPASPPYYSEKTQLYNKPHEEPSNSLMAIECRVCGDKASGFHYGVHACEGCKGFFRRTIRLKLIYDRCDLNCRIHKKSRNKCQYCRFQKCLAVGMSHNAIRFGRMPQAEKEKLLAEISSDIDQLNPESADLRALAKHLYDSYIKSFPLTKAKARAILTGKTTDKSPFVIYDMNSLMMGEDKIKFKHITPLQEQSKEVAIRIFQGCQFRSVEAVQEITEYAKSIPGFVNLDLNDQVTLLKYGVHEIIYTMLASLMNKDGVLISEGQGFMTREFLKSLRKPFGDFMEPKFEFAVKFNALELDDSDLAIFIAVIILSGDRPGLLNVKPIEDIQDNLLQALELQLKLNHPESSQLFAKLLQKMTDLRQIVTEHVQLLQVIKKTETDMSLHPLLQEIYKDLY
Sequence of Retinoic acid receptor RXR-alpha (Homo sapiens) (P19793 whole entry, looked up): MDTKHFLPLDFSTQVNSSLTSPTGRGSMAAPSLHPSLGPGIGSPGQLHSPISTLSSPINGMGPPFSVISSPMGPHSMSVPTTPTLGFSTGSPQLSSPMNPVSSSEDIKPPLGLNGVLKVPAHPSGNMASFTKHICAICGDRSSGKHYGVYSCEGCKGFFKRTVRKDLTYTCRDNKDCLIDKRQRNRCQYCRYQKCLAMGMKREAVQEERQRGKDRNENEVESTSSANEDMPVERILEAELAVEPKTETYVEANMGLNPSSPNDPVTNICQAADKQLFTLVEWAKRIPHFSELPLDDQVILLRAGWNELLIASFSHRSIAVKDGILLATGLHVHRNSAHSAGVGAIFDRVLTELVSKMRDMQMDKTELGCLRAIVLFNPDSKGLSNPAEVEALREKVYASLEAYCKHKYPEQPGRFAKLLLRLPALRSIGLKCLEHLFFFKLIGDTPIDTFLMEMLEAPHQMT
Sequence of Bile acid receptor (Homo sapiens) (Q96RI1 whole entry, looked up): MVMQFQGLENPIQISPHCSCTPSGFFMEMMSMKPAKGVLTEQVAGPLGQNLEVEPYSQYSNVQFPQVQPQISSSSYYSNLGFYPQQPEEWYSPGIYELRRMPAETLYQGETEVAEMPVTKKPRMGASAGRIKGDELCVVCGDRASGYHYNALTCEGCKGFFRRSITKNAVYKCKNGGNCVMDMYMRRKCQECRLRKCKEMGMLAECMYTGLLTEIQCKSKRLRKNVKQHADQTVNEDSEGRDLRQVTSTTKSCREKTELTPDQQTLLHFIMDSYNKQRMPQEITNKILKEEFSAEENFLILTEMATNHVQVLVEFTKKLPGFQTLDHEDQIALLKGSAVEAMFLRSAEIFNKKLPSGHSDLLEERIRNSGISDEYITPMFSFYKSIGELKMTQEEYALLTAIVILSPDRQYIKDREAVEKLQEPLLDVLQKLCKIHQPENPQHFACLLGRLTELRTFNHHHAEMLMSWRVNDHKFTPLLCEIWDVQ
Sequence of Thyroid hormone receptor beta (Homo sapiens) (P10828 whole entry, looked up): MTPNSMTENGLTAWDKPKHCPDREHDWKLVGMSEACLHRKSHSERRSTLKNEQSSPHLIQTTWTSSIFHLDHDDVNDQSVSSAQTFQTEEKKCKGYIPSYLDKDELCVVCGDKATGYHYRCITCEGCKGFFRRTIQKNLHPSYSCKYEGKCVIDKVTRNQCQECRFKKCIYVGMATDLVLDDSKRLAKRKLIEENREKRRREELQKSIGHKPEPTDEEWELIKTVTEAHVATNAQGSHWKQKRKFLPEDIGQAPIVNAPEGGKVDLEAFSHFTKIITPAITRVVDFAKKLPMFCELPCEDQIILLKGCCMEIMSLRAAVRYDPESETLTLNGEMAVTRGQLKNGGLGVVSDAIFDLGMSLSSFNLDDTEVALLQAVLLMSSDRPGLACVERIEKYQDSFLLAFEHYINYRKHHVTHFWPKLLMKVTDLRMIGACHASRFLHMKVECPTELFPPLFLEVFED
Sequence of Glucocorticoid receptor (Homo sapiens) (P04150 whole entry, looked up): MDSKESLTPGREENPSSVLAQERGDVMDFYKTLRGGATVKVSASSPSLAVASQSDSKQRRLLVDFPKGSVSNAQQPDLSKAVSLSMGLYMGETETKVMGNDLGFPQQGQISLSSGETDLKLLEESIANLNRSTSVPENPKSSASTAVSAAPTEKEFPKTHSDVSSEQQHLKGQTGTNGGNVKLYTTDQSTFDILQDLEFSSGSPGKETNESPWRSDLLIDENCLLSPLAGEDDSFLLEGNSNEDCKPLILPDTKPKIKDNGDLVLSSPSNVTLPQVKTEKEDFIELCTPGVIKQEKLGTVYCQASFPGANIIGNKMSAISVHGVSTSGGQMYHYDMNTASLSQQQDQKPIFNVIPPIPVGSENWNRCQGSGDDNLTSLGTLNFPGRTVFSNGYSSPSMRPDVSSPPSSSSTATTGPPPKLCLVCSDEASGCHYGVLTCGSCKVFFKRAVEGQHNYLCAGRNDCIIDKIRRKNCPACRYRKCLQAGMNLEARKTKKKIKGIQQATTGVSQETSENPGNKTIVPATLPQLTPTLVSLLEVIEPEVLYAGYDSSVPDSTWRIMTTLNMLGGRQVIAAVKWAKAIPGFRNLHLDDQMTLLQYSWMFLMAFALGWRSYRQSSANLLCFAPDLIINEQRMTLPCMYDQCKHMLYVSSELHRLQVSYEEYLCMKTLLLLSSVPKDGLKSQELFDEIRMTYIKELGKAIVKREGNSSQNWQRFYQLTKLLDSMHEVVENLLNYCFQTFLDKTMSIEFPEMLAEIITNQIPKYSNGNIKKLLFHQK
Sequence of Luciferin 4-monooxygenase (Photinus pyralis) (P08659 whole entry, looked up): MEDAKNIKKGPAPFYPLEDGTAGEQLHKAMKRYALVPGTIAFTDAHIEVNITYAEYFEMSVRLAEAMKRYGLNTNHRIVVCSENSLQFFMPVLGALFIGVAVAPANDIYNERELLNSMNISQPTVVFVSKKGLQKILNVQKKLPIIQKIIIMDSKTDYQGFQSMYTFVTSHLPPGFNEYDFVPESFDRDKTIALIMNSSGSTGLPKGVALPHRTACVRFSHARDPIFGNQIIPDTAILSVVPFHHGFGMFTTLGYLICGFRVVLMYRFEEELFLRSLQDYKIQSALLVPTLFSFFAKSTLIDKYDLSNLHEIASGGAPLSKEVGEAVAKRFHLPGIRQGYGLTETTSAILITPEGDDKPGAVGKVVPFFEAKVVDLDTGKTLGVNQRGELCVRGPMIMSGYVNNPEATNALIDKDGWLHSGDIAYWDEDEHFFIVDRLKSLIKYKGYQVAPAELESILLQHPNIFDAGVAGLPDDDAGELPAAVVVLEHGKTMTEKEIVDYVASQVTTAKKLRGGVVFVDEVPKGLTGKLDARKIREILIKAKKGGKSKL
Sequence of Vitamin D3 receptor (Homo sapiens) (P11473 whole entry, looked up): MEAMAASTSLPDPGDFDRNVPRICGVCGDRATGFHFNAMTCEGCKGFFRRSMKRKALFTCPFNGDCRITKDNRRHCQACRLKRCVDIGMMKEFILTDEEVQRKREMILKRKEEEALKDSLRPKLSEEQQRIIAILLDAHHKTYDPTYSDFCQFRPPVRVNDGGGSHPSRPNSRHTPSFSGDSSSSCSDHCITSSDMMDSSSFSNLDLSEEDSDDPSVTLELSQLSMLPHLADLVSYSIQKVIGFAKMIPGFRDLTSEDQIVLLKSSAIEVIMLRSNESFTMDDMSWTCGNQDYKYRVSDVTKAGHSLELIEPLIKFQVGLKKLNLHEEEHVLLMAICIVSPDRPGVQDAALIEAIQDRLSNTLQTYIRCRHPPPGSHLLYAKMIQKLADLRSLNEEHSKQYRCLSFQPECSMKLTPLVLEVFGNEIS
Sequence of Peroxisome proliferator-activated receptor delta (Homo sapiens) (Q03181 whole entry, looked up): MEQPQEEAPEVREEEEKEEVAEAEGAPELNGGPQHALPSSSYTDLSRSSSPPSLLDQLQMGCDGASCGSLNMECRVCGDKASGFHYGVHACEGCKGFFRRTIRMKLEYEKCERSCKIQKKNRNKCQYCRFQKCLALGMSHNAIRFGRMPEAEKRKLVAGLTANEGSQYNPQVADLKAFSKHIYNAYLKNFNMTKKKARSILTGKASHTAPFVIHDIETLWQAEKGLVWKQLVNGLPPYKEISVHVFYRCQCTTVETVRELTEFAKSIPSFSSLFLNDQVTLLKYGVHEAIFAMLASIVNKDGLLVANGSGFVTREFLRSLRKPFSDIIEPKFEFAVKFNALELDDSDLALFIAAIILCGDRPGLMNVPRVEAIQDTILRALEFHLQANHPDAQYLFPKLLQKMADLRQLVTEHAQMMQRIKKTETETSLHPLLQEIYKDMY

Regarding `S=c1[nH]c2ccccc2s1`, the activation in [1] was -0.945% (inactive) and -0.0694% (inactive). In test [2], the outcome was inactive.

On to `CCCCCCCCOc1ccc(C(=O)c2ccccc2)c(O)c1`, for which the activation in test [1] was -1.08% (inactive). Also, in [2], the outcome was inactive.

As for `CCCOC(=O)c1ccc(O)cc1`, in test [1], the activation is 0.147% (inactive) and -2.34% (inactive) and 4.63% (inactive). Further, the result in test [2] was inactive.

On to `OCc1c[nH]c2ccccc12`, for which, in test [1], the activation was 1.66% (inactive). In [2], the outcome was inactive.

As for `Clc1cnc(Oc2ccc(Oc3ncc(Cl)cc3Cl)cc2)c(Cl)c1`, the values for the activation in [1] and in test [3] were 0.177% (inactive) and -2.42% (inactive), respectively. Moreover, the Potency entry in test [4], in [6], in test [7], in test [8] and in test [12] was “inactive” in each case. The outcome in test [2] and in test [9] was inactive. Moreover, the max response in test [5] was 17%; in test [10], -4.82%; in [11], -16.8% (inactive).

For `CCCCCC[C@H]1C(=O)O[C@H](C)[C@H](NC(=O)c2cccc(NC=O)c2O)C(=O)O[C@@H](C)[C@@H]1OC(=O)CC(C)C`, the activation in [1] was -3.37% (inactive); in test [3] it was -11.1% (inactive). In [13], the result was inactive.

Consider `CCCN(CCC)c1c([N+](=O)[O-])cc(S(N)(=O)=O)cc1[N+](=O)[O-]`, for which the figures for the activation in test [1] and in test [3] were -1% (inactive) and -3.33% (inactive), respectively. Further, the outcome in test [2] and in test [9] was inactive. Further, the max response in test [5] was 53.5%; in [14] it was -0.936%; in test [10], -18.5%; in [11] it was 2.44% (inactive). Further, the Potency entry in test [6], in test [15] and in [17] was “inactive” in each case. Further, the activity change % (negative = inhibition) in test [16] is 0.13% (inactive).

On to `Cc1cc(O)ccc1Cl`, for which the activation in test [1] is 1.93% (inactive). Moreover, the Potency result in test [4], in test [6], in test [7], in test [8], in [15] and in test [12] was “inactive” in each case. For the same compound, the Potency entry in test [17], in [19] and in test [20] was “inactive” in each case. The result in [2], in test [18], in [9] and in test [13] was inactive. In addition, the max response in test [5] is 44.7%; in test [14] it was -6.7%; in [10] it was 3.81%; in test [11], -4.22% (inactive). Besides, the activity change % (negative = inhibition) in test [16] was 1.27% (inactive).

For the compound `O=C(O)COc1nc(Cl)c(Cl)cc1Cl`, the activation is -0.709% (inactive) in test [1] and -16% (inactive) in test [3]. Further, the Potency result in test [4], in test [6], in [8] and in test [17] was “inactive” in each case. For the same compound, the max response in test [5] was 110%; in test [10] it was 0.628%; in [11], 6.2% (inactive). Moreover, the outcome in [13] was inactive. In addition, the activity change % (negative = inhibition) in test [16] is 3.94% (inactive).

For `C1CCC(NC2CCCCC2)CC1`, the activation in test [3] was 3.43% (inactive) and -1% (inactive) and -4.74% (inactive). For the same compound, the Potency entry in [4], in [6], in test [7], in [8], in test [15] and in test [12] was “inactive” each time. Moreover, the Potency entry in test [17], in test [19] and in test [20] was “inactive” throughout. The result in test [2], in test [18], in [9] and in test [13] was inactive. Further, the max response in test [5] was 10% and 0.455%; in test [14], -15% and -1.01% and -0.218%; in [10] it was -3.33% and -12% and -7.77%; in test [11], 9.08% (inactive) and 2.51% (inactive) and 3.48% (inactive). The activity change % (negative = inhibition) in test [16] is -2.7% (inactive) and -4.6% (inactive) and 5.65% (inactive).
